Compounds without any hit were thinned out: in the full panel of roughly 79,000, 15% have a hit. Unmarked numbers belong to inactive results. Activity calls are given as the source filed them. No stated cut-off is given here; in the data, active means growth inhibition above about 70%; inactive means the rest.
Legend:
[1] = NCI Yeast Anticancer Drug Screen. Data for the rad50 strain (AID 155);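 further: 0% = growth of vehicle-only cultures of the same strain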; conditions: S. cerevisiae rad50 strain growth inhibition, active compounds read high
How it was run: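 Cells are treated with compound, grown, and their growth is then scored against vehicle-only cultures of the same repair-deficient yeast strain.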

[2] = NCI Yeast Anticancer Drug Screen. Data for the mec2-1 strain (AID 157); conditions: S. cerevisiae mec2-1 strain, active compounds read high
How it was run: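 Each compound was tested on mec2-1 yeast, a strain altered in DNA damage repair or cell cycle control. Growth inhibition is reported relative to vehicle.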

[3] = NCI Yeast Anticancer Drug Screen. Data for the sgs1 mgt1 strain (AID 161);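 further: 0% = growth of cultures given vehicle only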; conditions: S. cerevisiae sgs1 mgt1 strain, active compounds read high
How it was run: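 Mutant yeast exposed to compound; growth scored against vehicle-only wells.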

[4] = NCI Yeast Anticancer Drug Screen. Data for the cln2 rad14 strain (AID 165);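 further: 0% = growth equal to vehicle treated cultures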; conditions: S. cerevisiae cln2 rad14 strain, active compounds read high
How it was run: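 Test compounds were added to cln2 rad14 yeast cultures; inhibition of growth was then determined by comparison with vehicle treatment.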

[5] = NCI Yeast Anticancer Drug Screen. Data for the bub3 strain (AID 167); conditions: S. cerevisiae bub3 mutant strain, active compounds read high
How it was run: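 Part of a panel of yeast mutants defective in DNA damage repair or cell cycle regulation. Each strain is grown with compound, and inhibition is calculated relative to solvent-treated cultures.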

[6] = NCI Yeast Anticancer Drug Screen. Data for the mlh1 rad18 strain (AID 175); conditions: S. cerevisiae mlh1 rad18 strain growth inhibition, active compounds read high
How it was run: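 Inhibition values reflect reduced growth of mutant yeast versus vehicle-treated controls following compound exposure; the mutations affect DNA damage repair.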

[7] = at 5.0 µM (retest, dose inferred, filed as 0.5)
[8] = at 50.0 µM (retest, dose inferred, filed as 5.0)

SMILES | growth inhibition [1, 7] | growth inhibition [1, 8] | growth inhibition ([1]; at 50.0 µM) | growth inhibition [2, 7] | growth inhibition [2, 8] | growth inhibition ([2]; at 50.0 µM) | growth inhibition [3, 7] | growth inhibition [3, 8] | growth inhibition ([3]; at 50.0 µM) | growth inhibition [4, 7] | growth inhibition [4, 8] | growth inhibition ([4]; at 50.0 µM) | growth inhibition [5, 7] | growth inhibition [5, 8] | growth inhibition ([5]; at 50.0 µM) | growth inhibition [6, 7] | growth inhibition [6, 8] | growth inhibition ([6]; at 50.0 µM)
CC(=O)C(CN(C)Cc1ccccc1)C(c1ccccc1)c1c(O)c2ccccc2oc1=O (configuration not stated) | 26% | 26% | 68.5% | 1% | 1% | 56.2% | 24% | 24% | 71.7% (active) | -9% | -9% | 47.5% | -1% | -1% | 70.7% (active) | 11% | 11% | 76.5% (active)
C1CN1[PH+](N1CC1)N1CC1.C1CN1[PH+](N1CC1)N1CC1.[I][Pt][I] | 2% | 20% | 66.5% | 0% | 20% | 14.8% | 2% | 30% | 59.8% | 1% | 14% | 21.8% | 2% | 21% | 22.7% | 5% | 44% | 73.8% (active)
CN(C=O)C(=S)[S][Sb]([S]C(=S)N(C)C=O)[S]c1nc2ccc(N=Nc3ccc(NS(=O)(=O)c4ccc(NC(=O)C(N5CC5)(N5CC5)N5CC5)cc4)cc3)cc2s1 | 4% | 6% | 99.2% (active) | 0% | -5% | 99.3% (active) | -1% | 20% | 99.5% (active) | 4% | 3% | 98.7% (active) | 2% | 8% | 99.2% (active) | 0% | 4% | 99.2% (active)
CC1(C)CC2(c3ccccc3)CC(c3ccccc3)C1C(C(=O)O)C2C(=O)O (configuration not stated) | 28% | 99% (active) | 99.2% (active) | 27% | 99% (active) | 99.3% (active) | 10% | 99% (active) | 99.2% (active) | 7% | 99% (active) | 98.8% (active) | 35% | 96% (active) | 98.5% (active) | 17% | 99% (active) | 99.2% (active)
CC(=O)OCC1(N2CCCC2)CCCCC1 | -3% | 2% | 5.05% | 2% | -3% | 5.35% | -3% | 16% | 43.4% | -5% | -17% | 0.45% | -10% | -10% | 23.6% | -16% | -6% | -16.6%
Clc1ccc(Cl)c(Cl)c1 | -10% | 99% (active) | 98.4% (active) | -3% | 97% (active) | 99% (active) | -6% | 98% (active) | 98.8% (active) | 8% | 92% (active) | 96.5% (active) | -8% | 98% (active) | 62% | 2% | 99% (active) | 98.2% (active)
S=C=NC/C(Cl)=C/Cl | 43% | 48% | 71.9% (active) | 49% | 45% | 53.5% | 14% | 89% (active) | 72.5% (active) | 56% | 71% (active) | 56.9% | 35% | 91% (active) | 69.2% | 38% | 46% | 70.5% (active)
O=C1[O][Hg][c]2c1cccc2[N+](=O)[O-] | 99% (active) | 99% (active) | 99.2% (active) | 100% (active) | 100% (active) | 99.2% (active) | 100% (active) | 100% (active) | 99.4% (active) | 52% | 98% (active) | 97.6% (active) | 100% (active) | 100% (active) | 99.4% (active) | 100% (active) | 99% (active) | 99.2% (active)
C#CC1(OC(C)=O)CCC2C3CC=C4C=C(OC(C)=O)CCC4(C)C3CCC21C (configuration not stated) | 16% | 48% | 90.5% (active) | -1% | 17% | 40.2% | 2% | 56% | 86.9% (active) | 10% | 15% | -0.6% | 1% | 3% | 13.9% | 2% | -4% | 61.1%

Reference: PubChem BioAssay (NCI)
